Experimental data as given in PubChem BioAssay (Tox21).
Where “and” joins values, the source holds several entries; their conditions need not be identical. Equal entries are not always repeated. Some compounds were tested as several samples or in several runs, with calls that do not always agree. Calls of active or inactive are those of the source. A call without a number means that no potency is given here. Unless noted, calls come from the whole dose curve; as a rule, active = well fitted curve in the direction sought with a large enough effect in the repeat runs; inconclusive = weak or mixed curves; inactive = flat fitted curve, though single readings scatter.

Experiments:
[1] = qHTS assay to test for compound auto fluorescence at 535 nm (green) in HEK293 cells (AID 720680)
[2] = qHTS assay to test for compound auto fluorescence at 460 nm (blue) in HEK293 cell free culture (AID 720681)
Outline: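 Test compounds were pinned into cell-free culture medium (DMEM with 10% FBS) and fluorescence was read directly at Ex/Em 405/460 nm. Signals were expressed as fluorescence equivalents of triamterene, with DMSO vehicle as control.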

[3] = qHTS assay to test for compound auto fluorescence at 535 nm (green) in HEK293 cell free culture (AID 720682)
Outline: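 DMEM + 10% FBS, cell-free; cpd or DMSO pinned in; Ex485/Em535 read; output as fluorescein-equivalent signal.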

[4] = qHTS assay to test for compound auto fluorescence at 590 nm (red) in HEK293 cell free culture (AID 720683)
Outline: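 Tox21 10K library compounds were pinned into cell-free DMEM with 10% FBS and fluorescence was read at excitation 540 nm. Activity is expressed as Rose Bengal sodium equivalency.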

[5] = qHTS assay to test for compound auto fluorescence at 590 nm (red) in HepG2 cell free culture (AID 720684)
Outline: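 Readout: intrinsic compound fluorescence at 590 nm emission after 540 nm excitation, scaled to Rose Bengal sodium. Matrix was cell-free MEM with 10% FBS; DMSO vehicle wells served as control.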

[6] = qHTS assay to test for compound auto fluorescence at 460 nm (blue) in HepG2 cell free culture (AID 720685)
Outline: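 Cell-free plates of MEM plus 10% FBS received 23 nL compound or DMSO vehicle; blue-channel (405/460 nm) intensity scored against triamterene as reference fluorophore.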

[7] = qHTS assay to test for compound auto fluorescence at 535 nm (green) in HepG2 cell free culture (AID 720686)
[8] = qHTS assay to test for compound auto fluorescence at 460 nm (blue) in HepG2 cells (AID 720687)
Outline: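 Cells (2,000/well in MEM with 10% FBS) attached overnight at 37 C, then were exposed to compound or DMSO for 1 hr at 37 C, 5% CO2. Fluorescence read at Ex/Em 405/460 nm, expressed as triamterene-equivalent signal.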

[9] = molecular target: Glucocorticoid receptor (Homo sapiens) (UniProt P04150); assay: qHTS assay to identify small molecule agonists of the glucocorticoid receptor (GR) signaling pathway (AID 720691; active = well fitted activation curve with a large enough effect in the signal ratio in the repeat runs, not every such curve was filed as active; inconclusive = weak or mixed curves, or effect the other way; inactive = no such curve, though single readings can be large or run the other way; the % refers to the signal ratio; note: potency is the fitted concentration of half-maximal effect); conditions: GR-bla HeLa, beta-lactamase reporter ratio, 18 h; for Potency: activation: at 62.4 µM (top of the series) unless noted
Glucocorticoid receptor (Homo sapiens), sequence (P04150 whole entry, looked up): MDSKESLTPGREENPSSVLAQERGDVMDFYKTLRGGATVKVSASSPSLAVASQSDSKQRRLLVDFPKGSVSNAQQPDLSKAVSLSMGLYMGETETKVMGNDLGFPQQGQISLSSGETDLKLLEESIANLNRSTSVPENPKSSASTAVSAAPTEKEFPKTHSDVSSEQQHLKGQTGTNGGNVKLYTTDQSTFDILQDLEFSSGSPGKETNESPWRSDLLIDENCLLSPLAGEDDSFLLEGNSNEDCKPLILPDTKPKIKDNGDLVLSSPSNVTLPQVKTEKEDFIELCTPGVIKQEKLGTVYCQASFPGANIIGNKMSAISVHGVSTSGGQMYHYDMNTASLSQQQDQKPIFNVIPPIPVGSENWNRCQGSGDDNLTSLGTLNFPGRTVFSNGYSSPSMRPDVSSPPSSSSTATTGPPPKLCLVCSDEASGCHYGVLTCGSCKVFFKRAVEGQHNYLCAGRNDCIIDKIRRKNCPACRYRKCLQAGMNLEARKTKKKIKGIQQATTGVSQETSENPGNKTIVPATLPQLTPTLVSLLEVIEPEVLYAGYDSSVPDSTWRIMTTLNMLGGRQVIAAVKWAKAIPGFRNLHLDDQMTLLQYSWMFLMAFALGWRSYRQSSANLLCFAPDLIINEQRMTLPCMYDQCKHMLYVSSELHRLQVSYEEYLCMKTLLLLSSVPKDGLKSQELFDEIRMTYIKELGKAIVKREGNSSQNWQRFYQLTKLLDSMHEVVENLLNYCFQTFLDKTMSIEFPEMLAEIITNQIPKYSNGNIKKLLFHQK
Outline: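 Measures GR pathway activation through a GRE-beta-lactamase reporter stably integrated in HeLa cells, with 18 h compound treatment at 37 C and fluorescence detection using a FRET substrate.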

[10] = molecular target: Glucocorticoid receptor (Homo sapiens) (UniProt P04150); assay: qHTS assay to identify small molecule antagonists of the glucocorticoid receptor (GR) signaling pathway (AID 720692; active = well fitted inhibition curve with a large enough effect in the signal ratio in the repeat runs, not every such curve was filed as active; inconclusive = weak or mixed curves, or effect the other way; inactive = no such curve, though single readings can be large or run the other way; the % refers to the signal ratio; note: potency is the fitted concentration of half-maximal effect)
Outline: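 Tox21 10K library screened in concentration-response for blockade of dexamethasone (5 nM final)-induced GRE-bla reporter activity in HeLa cells; 18 h treatment, fluorescence read.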

| Structure (SMILES) | outcome [1] | Potency [2] | outcome [3] | outcome [4] | outcome [5] | Potency [6] | outcome [7] | outcome [8] | Potency [9] | activation ([9]; at 62.4 µM (top of the series)) | Potency [10] |
| --- | --- | --- | --- | --- | --- | --- | --- | --- | --- | --- | --- |
| O=[N+]([O-])C(CO)(CO)CO | inactive | inactive | inactive | inactive | inactive | inactive | inactive | inactive | – | – | – |
| Cc1cc(O)c2c(c1)C(=O)c1cc(O)cc(O)c1C2=O | inactive | inactive | inactive | inactive | inactive | inactive | inactive | inactive | inactive | – | – |
| c1ccc2ccccc2c1 | inactive | inactive | inactive | inactive | inactive | inactive | inactive | inactive | – | – | – |
| CN(CCOc1ccc(CC2SC(=O)NC2=O)cc1)c1ccccn1 (stereo not given) | inactive | inactive | inactive | inactive | inactive | inactive | inactive | inactive | – | – | – |
| S=c1nc[nH]c2nc[nH]c12 | inactive | inactive | inactive | inactive | inactive | inactive | inactive | inactive | – | – | – |
| CC1=C(/C=C/C(C)=C/C=C/C(C)=C/CO)C(C)(C)CCC1 | inactive | inactive | inactive | inactive | inactive | inactive | inactive | inactive | – | – | – |
| CCCCC(CC)COC(=O)/C=C\C(=O)OCC(CC)CCCC (stereo not given) | inactive | inactive | inactive | inactive | inactive | inactive | inactive | inactive | inactive | – | – |
| Nc1c(S(=O)(=O)O)cc(Br)c2c1C(=O)c1ccccc1C2=O | inactive | inactive | inactive | inactive | inactive | inactive | inactive | inactive | – | – | – |
| O=[N+]([O-])c1cccc(Cl)c1 | inactive | inactive | inactive | inactive | inactive | inactive | inactive | inactive | – | – | – |
| CS(=O)(=O)Nc1ccc([N+](=O)[O-])cc1Oc1ccccc1 | inactive | inactive | inactive | inactive | inactive | inactive | inactive | inactive | – | – | – |
| CC1Cc2ccccc2N1NC(=O)c1ccc(Cl)c(S(N)(=O)=O)c1 (stereo not given) | inactive | inactive | inactive | inactive | inactive | inactive | inactive | inactive | – | – | – |
| O=C(c1cc(O)c(O)c(O)c1)c1ccc(O)c(O)c1O | inactive | inactive | inactive | inactive | inactive | inactive | inactive | inactive | inactive | – | – |
| CCC(C)C=O (stereo not given) | inactive | inactive | inactive | inactive | inactive | inactive | inactive | inactive | – | – | – |
| OC[C@@H](O)[C@@H](O)[C@H](O)[C@@H](O)CO | inactive | inactive | inactive | inactive | inactive | inactive | inactive | inactive | – | – | – |
| Oc1ccc2ccccc2c1N=Nc1ccccc1 | inactive | inactive | inactive | inactive | inactive | inactive | inactive | inactive | – | – | – |
| NCCc1ccc(O)c(O)c1 | inactive | inactive | inactive | inactive | inactive | inactive | inactive | inactive | – | – | – |
| O=C(Oc1ccccc1)c1ccc(O)cc1 | inactive | inactive | inactive | inactive | inactive | inactive | inactive | inactive | inactive | – | – |
| CC1=CC[C@H]2C[C@@H]1C2(C)C | inactive | inactive | inactive | inactive | inactive | inactive | inactive | inactive | – | – | – |
| C=CC(=O)OCCCCCCCC(C)C | inactive | inactive | inactive | inactive | inactive | inactive | inactive | inactive | – | – | – |
| CC[Si](OC(C)=O)(OC(C)=O)OC(C)=O | inactive | inactive | inactive | inactive | inactive | inactive | inactive | inactive | – | – | – |
| CC1(C)O[C@@H]2C[C@H]3[C@@H]4C[C@H](F)C5=CC(=O)CC[C@]5(C)[C@H]4[C@@H](O)C[C@]3(C)[C@]2(C(=O)CO)O1 | inactive | inactive | inactive | inactive | inactive | inactive | inactive | inactive | 18.2 nM [inconclusive] (active) and 3.9 nM (active) | – | – |
| CC(=O)CCc1ccccc1 | inactive | inactive | inactive | inactive | inactive | inactive | inactive | inactive | – | – | – |
| C/C=C(C)/C=C/C=C(C)C | inactive | inactive | inactive | inactive | inactive | inactive | inactive | inactive | – | – | – |
| COC(=O)c1ccccc1O | inactive | inactive | inactive | inactive | inactive | inactive | inactive | inactive | – | – | – |
| CCCCC/C=C\C/C=C\CCCCCCCC(=O)OC | inactive | inactive | inactive | inactive | inactive | inactive | inactive | inactive | – | – | – |

| Structure (SMILES) | outcome [1] | Potency [2] | outcome [3] | outcome [4] | outcome [5] | Potency [6] | outcome [7] | outcome [8] | Potency [9] | activation ([9]; at 62.4 µM (top of the series)) | Potency [10] |
| --- | --- | --- | --- | --- | --- | --- | --- | --- | --- | --- | --- |
| CC(C)NCC(O)COc1cccc2ccccc12 (stereo not given) | inactive | inactive | inactive | inactive | inactive | inactive | inactive | inactive | – | – | – |
| CC1(C)CC(N=C=O)CC(C)(CN=C=O)C1 (stereo not given) | inactive | inactive | inactive | inactive | inactive | inactive | inactive | inactive | – | – | – |
| O=[N+]([O-])c1cc(N(CCO)CCO)ccc1NCCO | inactive | inactive | inactive | inactive | inactive | inactive | inactive | inactive | – | – | – |
| NS(=O)(=O)c1cc2c(cc1Cl)NC=NS2(=O)=O | inactive | inactive | inactive | inactive | inactive | inactive | inactive | inactive | – | – | – |
| CC#C[C@]1(O)CC[C@H]2[C@@H]3CCC4=CC(=O)CCC4=C3[C@@H](c3ccc(N(C)C)cc3)C[C@@]21C | inactive | inactive | inactive | inactive | inactive | inactive | inactive | inactive | inactive | – | – |
| c1ccc2[nH]cnc2c1 | inactive | inactive | inactive | inactive | inactive | inactive | inactive | inactive | – | – | – |
| OC[C@@H](O)[C@H](O)[C@H](O)[C@@H](O)CO | inactive | inactive | inactive | inactive | inactive | inactive | inactive | inactive | – | – | – |
| C=C1CC[C@H](O)CC1=C/C=C1\CCC[C@]2(C)[C@@H]([C@H](C)/C=C/[C@H](C)C(C)C)CC[C@@H]12 | inactive | inactive | inactive | inactive | inactive | inactive | inactive | inactive | inactive | – | – |
| CNC[C@H](O)[C@@H](O)[C@H](O)[C@H](O)CO | inactive | inactive | inactive | inactive | inactive | inactive | inactive | inactive | – | – | – |
| COC(=O)c1ccc(C(=O)OC)cc1 | inactive | inactive | inactive | inactive | inactive | inactive | inactive | inactive | – | – | – |
| CC(C)n1c(/C=C/[C@@H](O)C[C@@H](O)CC(=O)O)c(-c2ccc(F)cc2)c2ccccc21 | inactive | inactive | inactive | inactive | inactive | inactive | inactive | inactive | – | – | – |
| O=C(c1ccc(O)cc1)c1ccc(O)cc1O | inactive | inactive | inactive | inactive | inactive | inactive | inactive | inactive | inactive | – | – |
| O=S(=O)(Oc1ccc(Cl)cc1Cl)c1ccccc1 | inactive | inactive | inactive | inactive | inactive | inactive | inactive | inactive | – | – | – |
| COC(=O)Nc1nc2ccc(Sc3ccccc3)cc2[nH]1 | – | – | – | – | – | – | – | – | – | 2.36% (inactive) | – |
| CN(C)c1ccc(C(=N)c2ccc(N(C)C)cc2)cc1 | inactive | – | inactive | inactive | inactive | inactive | inactive | – | inactive | – | – |
| Oc1c(Cl)cc(Cl)c(Cl)c1Cl | inactive | inactive | inactive | inactive | inactive | inactive | inactive | inactive | inactive | – | 49 µM (active) |
| CC(C)(CO)COC(=O)C(C)(C)CO | inactive | inactive | inactive | inactive | inactive | inactive | inactive | inactive | inactive | – | inactive |
| O=C(Cl)c1c(Cl)c(Cl)c(C(=O)Cl)c(Cl)c1Cl | inactive | inactive | inactive | inactive | inactive | inactive | inactive | inactive | inactive | – | inactive |
| O=C(O)c1cc(-c2ccccc2)nc2ccccc12 | inactive | inactive | inactive | inactive | inactive | inactive | inactive | inactive | inactive | – | inactive |
| O=S(=O)(O)c1cc(S(=O)(=O)O)c2c(N=Nc3ccccc3)c(O)ccc2c1 | inactive | inactive | inactive | inactive | inactive | inactive | inactive | inactive | inactive | – | inactive |
| Cc1ccc(C)c(C)c1 | inactive | inactive | inactive | inactive | inactive | inactive | inactive | inactive | inactive | – | inactive |
| NC(=O)NNc1ccccc1 | inactive | inactive | inactive | inactive | inactive | inactive | inactive | inactive | inactive | – | inactive |
| CC(C)(N=C=O)c1cccc(C(C)(C)N=C=O)c1 | inactive | inactive | inactive | inactive | inactive | inactive | inactive | inactive | inactive | – | inactive |
| O=S(=O)(O)CCS | inactive | inactive | inactive | inactive | inactive | inactive | inactive | inactive | inactive | – | inactive |
| OCC#CCO | inactive | inactive | inactive | inactive | inactive | inactive | inactive | inactive | inactive | – | inactive |
